Results from PubChem BioAssay (NCI).
“And” between values parts separate entries of the source, which are not always exact repeats. Identical values can stand only once. About 83,000 compounds went through this panel and 20% of them were active in at least one assay; those are over-represented in the sample as a whole.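 Interpretation: 100, growth as untreated; towards 0, rising growth inhibition; 0, no net growth; 0 to -100, cell death. Compounds scoring below 10 were considered active.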 Unmarked numbers belong to inactive results. The source made the active and inactive calls.

System: MDA-MB-468 breast
Assay: NCI-60 one-dose screen, 48 h (100 = growth as untreated, 0 = no growth, -100 = all killed)
Conditions: 10 µM unless noted

Structure (SMILES)	growth
CN1CCN(C(=O)Oc2cc3c(c4ccccc24)[C@H](CCl)CN3C(=O)c2cc3cc(OCCCN4CCC4)ccc3[nH]2)[C@H]2CSSC[C@H]21	-78.4% (active)
N#Cc1cc(-c2ccc3ncnc(N4CCc5cc(F)c(Cl)cc54)c3c2)cnc1N	-14.7% (active)
CC1=NN(C2=NC(=O)C(CC(=O)Nc3ccccc3C(F)(F)F)S2)C(c2ccc(N(C)C)cc2)C1 (stereo not drawn)	3.34% (active)
O=C1Nc2ccccc2/C1=C/C(=O)c1cc2ccccc2oc1=O	54.4%
Cc1ccccc1NC(=O)c1cccc(NC(=O)CCl)c1	-0.88% (active)
Cn1cc(-c2cc(N)n3nc(-c4c[nH]c5ccccc45)cc3n2)c2cc(Br)ccc21	-80.8% (active)
Nc1nc2cc(-c3ccc4ncnc(NCc5ccccc5)c4c3)ccc2o1	-47.5% (active)
O=C(N/N=C/c1ccc(-c2cccc([N+](=O)[O-])c2)s1)c1[nH]c2ccc(Br)cc2c1-c1ccccc1	103%
Cc1nc(Nc2ccccn2)sc1C1=NNC(c2ccccc2F)C1 (stereo not drawn)	-13.7% (active)
CC(C)(C)c1ccc(OCc2nc3ccccc3n2-c2cccc(N)c2)cc1	69% and 96.4%
CC1=C(C(=O)OCc2ccccc2)C(c2cccc3ccccc23)n2c(nc3ccccc32)N1 (stereo not drawn)	-42.5% (active)
Cc1cc(=O)oc2cc(OCC(O)CNN3C(=O)c4cccc5c(N6CCN(C)CC6)ccc(c45)C3=O)ccc12 (stereo not drawn)	108%
CN(C)CCOc1ccc(C(=O)C2[C@H](c3ccc(Cl)cc3)[C@@H](c3ccccc3)NC23C(=O)Nc2ccc(Cl)cc23)cc1 (stereo partly drawn)	-92.3% (active)
O=C1Nc2cc(-c3ccc(NS(=O)(=O)c4ccc(-c5ccccc5)cc4)cc3)ccc2/C1=C/c1ccc[nH]1	-52.5% (active)
CCCSc1nnc(-c2sc3nc4ccccc4n3c2C)o1	88.9%
COc1ccc2[nH]c(O)c(N=Nc3nc(-c4ccc(C#N)cc4)cs3)c2c1	77.5%
CCOc1ccc2[nH]c(=O)c(C(c3nnnn3CC3CCCO3)N3CCN(Cc4ccccc4)CC3)cc2c1 (stereo not drawn)	72.4%
Cc1cccc(NCC(=O)N2CCN(c3ncnc4c3cnn4-c3ccccc3)CC2)c1	35.8%
COc1ccc(NC(=O)CSc2nnc(-c3ccc(-c4nc5ccc(Cl)cc5[nH]4)cc3)o2)cc1	86.2%

Structure (SMILES)	growth
N/C(=N\c1nc2ccccc2s1)NC(=O)Nc1ccccc1[N+](=O)[O-]	-0.807% (active)
N#CC1=C(c2cccs2)Nc2c(c(-c3ccccc3)nn2-c2ccccc2)C12C(=O)Nc1ccc(Cl)cc12 (stereo not drawn)	-22.1% (active)
Cn1cc(-c2cc3nc(-c4cn(C)c5ncccc45)cc(N)n3n2)c2cc(F)ccc21	7.65% (active)
C#CCN(C)CCCOc1ccc(N(C)C(=O)c2cc(C(C)C)c(O)cc2O)cc1Cl	-30.8% (active)
COc1cc(NC(=O)CSc2nnc(-c3ccc(-c4nc5ccc(Cl)cc5[nH]4)cc3)o2)cc(OC)c1OC	3.14% (active)
CS(=O)(=O)Nc1cc(-c2ccc3ncnc(N4CCc5cc(F)c(Cl)cc54)c3c2)cnc1Cl	-60.2% (active)
CC1=C(C(=O)Nc2ccccc2)C(c2cccc3ccccc23)n2c(nc3ccccc32)N1 (stereo not drawn)	49.9%
COc1cc(C2CC(c3ccc(C(F)(F)F)cc3)=Nc3c(N)nc(N)nc3N2)ccc1Oc1nc(Nc2ccc(F)cc2)nc(N(C)C)n1 (stereo not drawn)	-8.26% (active)
C[C@@H]1[C@H]2C[C@@H](C[C@H]1NCc1nc3ccccc3n1C1CCCCCC1)C2(C)C	2.05% (active)
CS(=O)(=O)Nc1cccc(-n2cnc3cc(-c4ccc(O)cc4)ccc32)c1	6.92% (active)
COc1ccc2c(c1)C(=O)N(C)C2C1c2c(cc3c(c2OC)OCO3)CCN1C (stereo not drawn)	8.46% (active)
CCOc1ccc(-c2cc(-c3cc(C(C)C)c(O)cc3C)nn2-c2ccc(S(N)(=O)=O)cc2)cc1	-16.5% (active)
O=C(c1ccc(O)cc1)C1[C@H](c2ccc(Cl)cc2)[C@@H](c2ccccc2)NC12C(=O)Nc1ccc(Br)cc12 (stereo partly drawn)	-61.1% (active)
COc1cc(CNC(=O)C[C@H](C)CCC=C(C)C)ccc1OCc1cn(-c2ccccc2Cl)nn1	28.5%
Cc1ccc(Cl)cc1NC(=O)Nc1nc2ccc([N+](=O)[O-])cc2s1	-39.3% (active)
COc1cc(/C=N/NC(=O)c2ccc(OCc3nc4ccc(C)cc4[nH]3)cc2)cc(OC)c1OC	41.5%
COc1ccccc1/C=C/c1cccc(NC(=S)NCCCCN(C)C)c1	-86% (active)
CC1(C)CC(=O)C2=C(C1)OC(N)=C(c1nc3ccccc3[nH]1)C2c1ccc(Cl)cc1 (stereo not drawn)	47.3% and 103%
O=C1CCC(N2C(=O)c3cccc(NCCCCCC(=O)N4CCN(c5ccc6nc7c(nc6c5C(F)(F)F)C(=O)c5ncccc5C7=O)CC4)c3C2=O)C(=O)N1 (stereo not drawn)	-49.9% (active)
